Several values for one entry are separate records, joined by “and”; a condition that tells them apart may be missing. Equal entries are not always repeated.
Key:
[1] = target: Tyrosine-protein kinase Fyn (Homo sapiens) (UniProt P06241); conditions: at 1 µM
[2] = target: Tyrosine-protein kinase HCK (Homo sapiens) (UniProt P08631); conditions: at 0.1 µM
[3] = target: Tyrosine-protein kinase HCK (Homo sapiens) (UniProt P08631); conditions: at 1 µM
[4] = target: Insulin-like growth factor 1 receptor (Homo sapiens) (UniProt P08069); conditions: at 0.1 µM
Insulin-like growth factor 1 receptor (Homo sapiens), sequence (P08069 31-736 limits assumed): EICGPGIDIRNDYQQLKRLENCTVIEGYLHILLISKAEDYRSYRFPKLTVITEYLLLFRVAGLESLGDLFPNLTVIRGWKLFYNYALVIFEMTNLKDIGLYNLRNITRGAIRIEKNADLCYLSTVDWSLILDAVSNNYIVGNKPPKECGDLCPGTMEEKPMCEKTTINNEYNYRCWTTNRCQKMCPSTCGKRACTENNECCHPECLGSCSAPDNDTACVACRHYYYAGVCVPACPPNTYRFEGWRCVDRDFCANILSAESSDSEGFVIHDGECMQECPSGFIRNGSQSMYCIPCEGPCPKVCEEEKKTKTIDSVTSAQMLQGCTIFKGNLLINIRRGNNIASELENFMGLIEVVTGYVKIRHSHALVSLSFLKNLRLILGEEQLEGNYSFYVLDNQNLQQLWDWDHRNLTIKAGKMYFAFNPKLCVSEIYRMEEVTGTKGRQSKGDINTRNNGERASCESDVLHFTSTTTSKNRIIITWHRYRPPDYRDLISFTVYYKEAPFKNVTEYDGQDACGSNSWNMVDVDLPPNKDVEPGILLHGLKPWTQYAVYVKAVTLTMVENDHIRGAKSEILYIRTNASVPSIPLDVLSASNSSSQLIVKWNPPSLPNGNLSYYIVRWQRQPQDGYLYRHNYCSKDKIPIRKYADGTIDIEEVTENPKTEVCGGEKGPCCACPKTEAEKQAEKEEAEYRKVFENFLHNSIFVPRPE
Insulin-like growth factor 1 receptor (Homo sapiens), sequence (P08069 741-1367 limits assumed): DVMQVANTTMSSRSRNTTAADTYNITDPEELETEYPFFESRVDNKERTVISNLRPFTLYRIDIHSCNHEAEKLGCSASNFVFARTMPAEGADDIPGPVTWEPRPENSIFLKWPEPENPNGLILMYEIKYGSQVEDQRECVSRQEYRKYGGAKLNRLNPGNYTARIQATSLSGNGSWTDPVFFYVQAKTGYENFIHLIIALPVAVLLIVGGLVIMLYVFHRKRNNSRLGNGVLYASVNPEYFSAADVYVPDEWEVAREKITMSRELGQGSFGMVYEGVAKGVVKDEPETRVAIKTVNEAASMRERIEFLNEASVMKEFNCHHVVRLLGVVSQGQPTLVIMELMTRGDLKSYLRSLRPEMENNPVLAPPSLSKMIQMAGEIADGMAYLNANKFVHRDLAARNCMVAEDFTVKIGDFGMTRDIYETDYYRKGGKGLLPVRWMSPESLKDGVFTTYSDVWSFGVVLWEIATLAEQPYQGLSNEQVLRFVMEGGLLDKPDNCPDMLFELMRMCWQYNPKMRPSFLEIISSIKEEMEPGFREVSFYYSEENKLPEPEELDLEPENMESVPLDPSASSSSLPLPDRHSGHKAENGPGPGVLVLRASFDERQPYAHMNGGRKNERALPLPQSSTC

[5] = target: Insulin-like growth factor 1 receptor (Homo sapiens) (UniProt P08069); conditions: at 1 µM
[6] = target: Insulin receptor (Homo sapiens) (UniProt P06213); conditions: at 0.1 µM
Insulin receptor (Homo sapiens), sequence (P06213 28-758 limits assumed): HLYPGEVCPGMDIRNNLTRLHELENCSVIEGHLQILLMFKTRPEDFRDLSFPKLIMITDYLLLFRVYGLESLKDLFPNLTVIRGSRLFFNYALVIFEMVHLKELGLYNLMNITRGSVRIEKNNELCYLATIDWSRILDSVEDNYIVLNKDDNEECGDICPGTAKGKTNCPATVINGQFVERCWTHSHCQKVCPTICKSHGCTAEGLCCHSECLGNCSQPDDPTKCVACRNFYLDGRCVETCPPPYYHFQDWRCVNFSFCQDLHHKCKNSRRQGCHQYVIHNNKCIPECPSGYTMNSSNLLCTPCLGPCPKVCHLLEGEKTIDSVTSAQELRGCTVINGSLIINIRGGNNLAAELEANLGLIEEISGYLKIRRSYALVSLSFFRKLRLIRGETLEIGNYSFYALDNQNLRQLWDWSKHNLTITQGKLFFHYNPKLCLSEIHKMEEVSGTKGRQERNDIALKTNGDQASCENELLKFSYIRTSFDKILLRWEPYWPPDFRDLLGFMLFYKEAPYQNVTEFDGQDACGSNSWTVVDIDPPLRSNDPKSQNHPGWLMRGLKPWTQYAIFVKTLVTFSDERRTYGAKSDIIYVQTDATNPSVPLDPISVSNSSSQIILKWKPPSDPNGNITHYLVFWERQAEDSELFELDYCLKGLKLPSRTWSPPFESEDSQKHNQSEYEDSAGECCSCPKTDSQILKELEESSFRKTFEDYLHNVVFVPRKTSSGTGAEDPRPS
Insulin receptor (Homo sapiens), sequence (P06213 763-1382 limits assumed): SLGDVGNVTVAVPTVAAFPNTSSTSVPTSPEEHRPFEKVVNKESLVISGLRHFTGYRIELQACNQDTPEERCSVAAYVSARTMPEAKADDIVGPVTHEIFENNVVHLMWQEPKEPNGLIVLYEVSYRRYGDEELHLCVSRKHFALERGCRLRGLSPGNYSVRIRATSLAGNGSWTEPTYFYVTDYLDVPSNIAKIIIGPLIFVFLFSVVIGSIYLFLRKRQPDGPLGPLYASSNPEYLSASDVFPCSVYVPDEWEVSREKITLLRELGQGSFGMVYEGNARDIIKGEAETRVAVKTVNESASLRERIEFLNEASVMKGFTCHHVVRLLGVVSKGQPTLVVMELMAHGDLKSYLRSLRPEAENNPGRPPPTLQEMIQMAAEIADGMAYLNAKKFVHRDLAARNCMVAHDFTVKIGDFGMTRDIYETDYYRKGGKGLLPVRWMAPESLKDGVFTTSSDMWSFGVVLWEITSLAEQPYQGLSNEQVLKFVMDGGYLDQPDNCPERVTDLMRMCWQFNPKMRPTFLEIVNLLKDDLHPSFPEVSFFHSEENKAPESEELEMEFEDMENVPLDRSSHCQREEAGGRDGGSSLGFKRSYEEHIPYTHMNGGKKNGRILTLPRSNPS

[7] = target: Insulin receptor (Homo sapiens) (UniProt P06213); conditions: at 1 µM
[8] = target: Insulin receptor-related protein (Homo sapiens) (UniProt P14616); conditions: at 0.1 µM
[9] = target: Insulin receptor-related protein (Homo sapiens) (UniProt P14616); conditions: at 1 µM
[10] = target: T1, Tyrosine-protein kinase ITK/TSK (Homo sapiens) (UniProt Q08881); conditions: at 0.1 µM
T1 sequence (whole entry): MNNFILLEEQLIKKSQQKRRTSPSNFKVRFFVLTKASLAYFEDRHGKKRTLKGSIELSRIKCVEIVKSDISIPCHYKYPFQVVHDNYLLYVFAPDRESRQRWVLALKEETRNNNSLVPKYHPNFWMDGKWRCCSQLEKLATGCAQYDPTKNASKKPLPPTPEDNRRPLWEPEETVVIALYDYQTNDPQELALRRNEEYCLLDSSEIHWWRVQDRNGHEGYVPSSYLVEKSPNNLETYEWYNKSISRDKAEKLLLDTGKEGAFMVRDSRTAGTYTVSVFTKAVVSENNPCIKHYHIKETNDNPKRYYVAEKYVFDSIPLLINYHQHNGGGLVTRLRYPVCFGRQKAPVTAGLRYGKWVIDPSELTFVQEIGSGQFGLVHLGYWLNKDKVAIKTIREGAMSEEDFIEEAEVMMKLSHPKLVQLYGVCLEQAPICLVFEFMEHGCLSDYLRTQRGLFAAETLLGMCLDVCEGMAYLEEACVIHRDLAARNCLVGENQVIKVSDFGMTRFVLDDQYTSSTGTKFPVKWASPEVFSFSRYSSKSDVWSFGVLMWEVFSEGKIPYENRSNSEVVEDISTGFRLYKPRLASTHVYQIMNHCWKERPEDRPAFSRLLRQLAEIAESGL

[11] = target: T1, Tyrosine-protein kinase ITK/TSK (Homo sapiens); conditions: at 1 µM
[12] = target: Tyrosine-protein kinase JAK1 (Homo sapiens) (UniProt P23458); conditions: at 0.1 µM
[13] = target: Tyrosine-protein kinase JAK1 (Homo sapiens) (UniProt P23458); conditions: at 1 µM
[14] = target: Tyrosine-protein kinase JAK2 (Homo sapiens) (UniProt O60674); conditions: at 0.1 µM
Tyrosine-protein kinase JAK2 (Homo sapiens), sequence (O60674 whole entry): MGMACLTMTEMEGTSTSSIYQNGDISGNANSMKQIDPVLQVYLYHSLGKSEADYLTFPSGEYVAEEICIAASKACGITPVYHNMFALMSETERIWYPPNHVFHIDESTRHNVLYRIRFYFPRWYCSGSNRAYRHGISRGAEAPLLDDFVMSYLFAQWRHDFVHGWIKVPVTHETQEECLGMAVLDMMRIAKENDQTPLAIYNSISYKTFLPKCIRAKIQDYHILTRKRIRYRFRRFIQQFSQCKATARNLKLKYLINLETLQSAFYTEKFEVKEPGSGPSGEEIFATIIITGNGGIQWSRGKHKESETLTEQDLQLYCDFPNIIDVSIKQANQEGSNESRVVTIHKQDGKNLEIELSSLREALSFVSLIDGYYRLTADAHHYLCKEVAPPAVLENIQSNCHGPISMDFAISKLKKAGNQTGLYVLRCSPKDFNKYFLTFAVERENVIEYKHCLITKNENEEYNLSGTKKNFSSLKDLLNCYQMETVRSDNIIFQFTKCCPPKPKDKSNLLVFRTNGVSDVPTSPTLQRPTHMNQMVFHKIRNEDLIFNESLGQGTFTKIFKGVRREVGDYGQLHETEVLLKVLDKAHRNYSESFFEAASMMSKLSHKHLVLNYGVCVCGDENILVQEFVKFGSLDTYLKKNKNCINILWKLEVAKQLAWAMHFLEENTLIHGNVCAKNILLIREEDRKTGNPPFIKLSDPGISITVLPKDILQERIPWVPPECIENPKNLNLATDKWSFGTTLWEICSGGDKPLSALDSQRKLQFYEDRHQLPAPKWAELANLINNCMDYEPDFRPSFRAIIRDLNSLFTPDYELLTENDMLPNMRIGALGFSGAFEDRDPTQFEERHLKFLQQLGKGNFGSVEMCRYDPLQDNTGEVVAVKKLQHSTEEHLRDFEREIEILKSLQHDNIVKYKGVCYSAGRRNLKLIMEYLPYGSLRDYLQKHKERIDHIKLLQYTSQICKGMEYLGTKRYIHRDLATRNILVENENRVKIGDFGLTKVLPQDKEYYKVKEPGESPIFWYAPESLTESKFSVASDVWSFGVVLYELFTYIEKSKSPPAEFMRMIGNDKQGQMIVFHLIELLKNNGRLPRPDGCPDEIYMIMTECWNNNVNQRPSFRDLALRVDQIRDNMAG

[15] = target: Tyrosine-protein kinase JAK2 (Homo sapiens) (UniProt O60674); conditions: at 1 µM
[16] = target: T2, Tyrosine-protein kinase JAK3 (Homo sapiens) (UniProt P52333); conditions: at 0.1 µM
T2 sequence (whole entry): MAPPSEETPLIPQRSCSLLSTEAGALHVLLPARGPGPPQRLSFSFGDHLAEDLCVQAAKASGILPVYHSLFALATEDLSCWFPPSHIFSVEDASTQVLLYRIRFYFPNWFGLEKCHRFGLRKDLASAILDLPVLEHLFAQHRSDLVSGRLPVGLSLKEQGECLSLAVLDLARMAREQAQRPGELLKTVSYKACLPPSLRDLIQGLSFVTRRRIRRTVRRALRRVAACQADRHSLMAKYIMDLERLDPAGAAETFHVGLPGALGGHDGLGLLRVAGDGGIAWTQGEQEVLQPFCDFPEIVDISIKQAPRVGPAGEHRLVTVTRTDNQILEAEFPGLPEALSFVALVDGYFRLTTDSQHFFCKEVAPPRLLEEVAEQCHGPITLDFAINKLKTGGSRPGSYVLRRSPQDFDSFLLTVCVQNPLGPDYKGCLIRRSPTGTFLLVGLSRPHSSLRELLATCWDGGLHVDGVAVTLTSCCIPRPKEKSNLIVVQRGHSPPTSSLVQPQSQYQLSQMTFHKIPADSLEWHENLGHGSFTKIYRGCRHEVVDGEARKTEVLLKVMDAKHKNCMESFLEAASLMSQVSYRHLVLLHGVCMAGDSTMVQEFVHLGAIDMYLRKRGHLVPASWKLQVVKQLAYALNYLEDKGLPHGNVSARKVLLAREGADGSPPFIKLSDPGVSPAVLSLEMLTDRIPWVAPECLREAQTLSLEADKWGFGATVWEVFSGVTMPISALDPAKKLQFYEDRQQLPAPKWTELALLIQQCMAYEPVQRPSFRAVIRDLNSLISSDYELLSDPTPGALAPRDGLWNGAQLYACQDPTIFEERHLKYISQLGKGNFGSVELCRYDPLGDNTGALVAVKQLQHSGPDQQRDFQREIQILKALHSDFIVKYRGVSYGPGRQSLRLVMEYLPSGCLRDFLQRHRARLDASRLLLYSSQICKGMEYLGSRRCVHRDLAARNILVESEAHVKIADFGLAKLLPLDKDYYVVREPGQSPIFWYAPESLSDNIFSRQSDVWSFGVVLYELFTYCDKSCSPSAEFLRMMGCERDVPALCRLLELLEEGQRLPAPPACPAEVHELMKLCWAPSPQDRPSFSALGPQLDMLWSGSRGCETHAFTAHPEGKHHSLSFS

[17] = target: T2, Tyrosine-protein kinase JAK3 (Homo sapiens); conditions: at 1 µM
[18] = target: Vascular endothelial growth factor receptor 2 (Homo sapiens) (UniProt P35968); conditions: at 0.1 µM
[19] = target: Vascular endothelial growth factor receptor 2 (Homo sapiens) (UniProt P35968); conditions: at 1 µM
[20] = target: Mast/stem cell growth factor receptor Kit (Homo sapiens) (UniProt P10721); conditions: at 0.1 µM;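 further: values are mean inhibition of KIT, from the GSK PKIS dataset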

Tyrosine-protein kinase HCK (Homo sapiens), sequence (P08631 2-526 limits assumed): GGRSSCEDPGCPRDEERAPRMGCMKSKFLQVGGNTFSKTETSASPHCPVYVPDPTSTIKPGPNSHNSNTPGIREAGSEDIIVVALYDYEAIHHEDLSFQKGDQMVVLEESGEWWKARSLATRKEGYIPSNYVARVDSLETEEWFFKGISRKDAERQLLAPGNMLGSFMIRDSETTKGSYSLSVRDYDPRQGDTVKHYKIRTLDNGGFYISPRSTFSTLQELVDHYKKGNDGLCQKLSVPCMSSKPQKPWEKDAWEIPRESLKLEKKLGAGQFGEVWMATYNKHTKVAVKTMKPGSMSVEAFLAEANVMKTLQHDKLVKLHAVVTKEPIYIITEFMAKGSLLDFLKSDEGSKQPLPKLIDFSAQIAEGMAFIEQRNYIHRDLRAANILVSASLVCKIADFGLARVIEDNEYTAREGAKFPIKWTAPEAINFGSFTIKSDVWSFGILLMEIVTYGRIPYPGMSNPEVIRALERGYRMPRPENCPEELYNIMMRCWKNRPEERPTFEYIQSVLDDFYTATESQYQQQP
Tyrosine-protein kinase Fyn (Homo sapiens), sequence (P06241 2-537 limits assumed): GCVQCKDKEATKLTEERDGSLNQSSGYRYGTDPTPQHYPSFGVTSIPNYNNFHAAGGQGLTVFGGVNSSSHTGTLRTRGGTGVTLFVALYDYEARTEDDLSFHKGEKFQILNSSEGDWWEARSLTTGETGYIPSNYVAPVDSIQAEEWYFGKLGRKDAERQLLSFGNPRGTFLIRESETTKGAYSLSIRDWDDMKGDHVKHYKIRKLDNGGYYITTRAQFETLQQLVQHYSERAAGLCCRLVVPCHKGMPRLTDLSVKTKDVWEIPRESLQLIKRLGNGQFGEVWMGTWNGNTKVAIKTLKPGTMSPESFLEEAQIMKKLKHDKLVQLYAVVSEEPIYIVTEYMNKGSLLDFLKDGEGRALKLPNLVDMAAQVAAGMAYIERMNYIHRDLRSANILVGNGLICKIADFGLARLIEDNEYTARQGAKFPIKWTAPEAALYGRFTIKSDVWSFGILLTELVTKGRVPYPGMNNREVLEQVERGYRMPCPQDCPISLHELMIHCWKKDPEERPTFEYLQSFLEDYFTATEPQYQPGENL

Structure (SMILES)	inhibition [1]	inhibition [2]	inhibition [3]	inhibition [4]	inhibition [5]	inhibition [6]	inhibition [7]	inhibition [8]	inhibition [9]	inhibition [10]	inhibition [11]	inhibition [12]	inhibition [13]	inhibition [14]	inhibition [15]	inhibition [16]	inhibition [17]	inhibition [18]	inhibition [19]	inhibition [20]
NC(=O)c1ccc2c(-c3ccnc(NCCCO)n3)c(-c3ccc(F)cc3)nn2c1	5.23%	7.1%	15.6%	3.95%	6.12%	10.3%	6.62%	4.18%	4.01%	1.32%	1.77%	0.15%	4.59%	1.16%	2.01%	-1.31%	-0.86%	6.05%	16.6%	6.24%
NS(=O)(=O)c1cccc(N/C=C2\C(=O)Nc3ccccc32)c1	4.25%	6.87%	17.6%	2.44%	5.81%	5.3%	11.9%	2.22%	2.55%	1.13%	3.54%	2.83%	6.08%	1.37%	2.13%	-2%	0.9%	9.08%	35.3%	16.4%
CS(=O)(=O)CCNCc1ccc(-c2ccc3ncnc(Nc4ccc(OCc5cccc(C(F)(F)F)c5)cc4)c3c2)o1	0.05%	9.32%	11.7%	18.2%	11.6%	11.2%	3.04%	1.51%	3.38%	1.71%	1.4%	1.68%	1.38%	4.27%	3.35%	-1.49%	0.32%	5.19%	11%	4.53%
Cc1nnc(-c2cccc(-c3ccc(C(=O)NCC4CC4)cc3)c2)o1	0.54%	5.93%	8.3%	3.76%	6.53%	9.39%	5.71%	4.48%	3.22%	0.99%	2.05%	2.76%	9.78%	1.87%	2.79%	-1.21%	0.46%	6.85%	9.47%	7.19%
COc1ccc2ncn(-c3cc(O[C@H](C)c4ccccc4C(F)(F)F)c(C(N)=O)s3)c2c1	5%	0.81%	2.14%	-0.28%	-0.09%	0.11%	1.34%	-2.16%	-0.27%	0.33%	1.39%	-0.98%	5.43%	1.01%	-1.12%	0.5%	6.44%	2.92%	14.1%	-1.6%
COc1cccc(-n2ncc3c(N/N=C/c4ccc(C(=O)NCCN(C)C)cc4)ncnc32)c1	84.5%	23.1%	68.8%	3.78%	4.69%	0.94%	1.97%	5.09%	1.31%	2.07%	8.64%	4.89%	18.1%	2.63%	14.1%	0.22%	15.4%	43.6%	68.7%	15.5%
Fc1ccc(Nc2nccc(-c3c(-c4ccc(C(F)(F)F)cc4)nn4ncccc34)n2)cc1F	2.19%	4.54%	7.92%	1.9%	4.26%	4.61%	3.27%	3.45%	2.2%	1.45%	2.42%	2.03%	0.13%	1.44%	2.24%	-1.12%	0.59%	5.73%	7.03%	4.14%
Nc1nonc1-c1nc2cnccc2n1C1CC1	1.39% and -1.43%	5.06% and 2.65%	10.4% and 4.62%	2.14% and -5.78%	3.37% and -3.55%	-0.15% and 4.69%	2.19% and 6.69%	2.59% and 0.39%	3.14% and 0.7%	1.56% and -2.28%	1.67% and -2.42%	0.26% and 0.62%	-0.07% and 3.24%	0.87% and 1.12%	3.76% and 0.55%	4.13% and -4.12%	4.66% and -3.11%	14.3% and 13.8%	54.2% and 52%	4.06% and 2.58%
COc1ccc(-c2nn3ncccc3c2-c2ccnc(Nc3ccc(F)c(F)c3)n2)cc1	12.1%	3.38%	16.5%	2.75%	3.2%	4.32%	2.06%	3.12%	3.47%	0.92%	3.13%	3.71%	14.6%	0.73%	1.18%	-1.36%	0.8%	6.9%	20.6%	7.56%
CCCNc1cccc(-n2ncc3c(N/N=C/c4ccncc4)ncnc32)c1	52.8%	7.22%	35.8%	0.75%	-0.01%	1.6%	0.96%	0.19%	1.63%	6.02%	10.8%	6.59%	11.7%	0.82%	14.7%	-1.09%	8.21%	17.3%	64.9%	2.4%
OCCCNc1nccc(-c2c(-c3ccc(F)cc3)nn3cc(C(F)(F)F)ccc23)n1	4.88%	5.52%	5.92%	1.8%	1.03%	0.28%	3.33%	3.08%	1.53%	1.09%	0.19%	-0.95%	-4.2%	1.8%	0.99%	0.08%	1.33%	4.84%	6.21%	3.28%
CS(=O)(=O)CCNCc1ccoc1-c1ccc2ncnc(Nc3ccc(OCc4ccccc4)cc3)c2c1	7.94%	0.7%	5.65%	1.37%	-0.73%	0.36%	1.13%	-1.72%	0.44%	-0.12%	1.03%	-1.22%	-0.53%	-0.17%	-0.95%	-0.19%	0.82%	3.88%	5.6%	1.94%

Reference: ChEMBL document CHEMBL1961873, “Compounds: GSK PKIS; Assays: Nanosyn kinase panel” (2012)
